Results taken from PubChem BioAssay (NCATS).
A number with no mark means an inactive call. Activity calls are given as the source filed them. How the calls were made is not given here.

system: HIV-1 nucleocapsid protein NCp7 (binding to TG oligonucleotide); assay: HIV Nucleocapsid (AID 346); conditions: HIV-1 NC / fluorescein-TGTGTGTG probe, fluorescence polarization;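 further: potency is for inhibitors that block NC binding and lower polarization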
Method in brief: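 NCp7 100 nM + fluorescein TG4xF 10 nM; Hepes pH 7.5/250mM NaCl/1uM ZnCl2/0.004% PEG 20000; 1 hr RT; FP, 45 s exposure; oligo-only wells as negative control.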
Potency means the concentration at half of the fitted maximal effect.

SMILES	Potency
COc1cccc(Nc2ncc3ncc(=O)n(C4CC4)c3n2)c1	> 4 µM
Cc1nc2cnc(Oc3cccc(Cl)c3)nc2n(CCC#N)c1=O	> 20 µM
COc1cccc(Cn2c(=O)c(CCc3ccccc3)nc3cnc(N(C)C)nc32)c1	> 4 µM
Cc1cnc(CNc2cc(-c3ccoc3)ncn2)cn1	> 20 µM
CC(=O)N1CCC2(CC1)CN(Cc1ccccc1)C2	> 20 µM
COCCn1c(=O)c(-c2cccc(F)c2)nc2cncnc21	> 20 µM
c1cncc(CNc2nc(-c3ccc4c(c3)OCO4)nc3ccccc23)c1	> 20 µM
CS(=O)(=O)N1CCC[C@@]2(CCN(c3ccccc3)C2)C1	> 20 µM
CN(C)c1ccc(-c2cncnc2NCCc2cnc[nH]2)cc1	> 20 µM
COc1ncc2nc(CCc3ccccc3)c(=O)n(C3CC3)c2n1	> 20 µM
Cn1cccc1C(=O)N1CCC2(CCN(Cc3ccc(C#N)cc3)CC2)CC1	> 20 µM
Cc1ccccc1-c1cc(Nc2ccccc2)ncn1	> 20 µM
N#Cc1cccc(NC(=O)N2CCCC3(CCN(C(=O)c4ccco4)CC3)C2)c1	> 4 µM
O=c1c(-c2cccc(F)c2)nc2cncnc2n1Cc1ccccc1	> 20 µM
COc1ccc2[nH]cc(CCNc3cc(-c4ccc5c(c4)OCO5)ncn3)c2c1	> 20 µM
Cn1c(=O)c(CCc2ccccc2)nc2cnc(Oc3ccccc3)nc21	> 20 µM
CN(C)c1ccc(-c2cc(NCc3ccccc3)ncn2)cc1	> 20 µM
O=C(c1cnccn1)N1CCC2(CCCN(C(c3ccccc3)c3ccccc3)C2)CC1	> 20 µM
COc1ccc(Oc2ncc3ncc(=O)n(-c4ccc(OC)cc4)c3n2)cc1	> 20 µM
COc1ccc(-n2c(=O)c(-c3cc(F)cc(F)c3)nc3cnc(N(C)C)nc32)cc1	> 20 µM

SMILES	Potency
COCCn1c(=O)c(-c2ccc(OC)cc2)nc2cnc(Oc3ccc(OC)cc3)nc21	> 20 µM
COc1ccccc1CN1CC[C@@]2(CCCN(C(=O)c3c(C)noc3C)C2)C1	> 20 µM
O=C(c1csnn1)N1CCC2(CC1)CCN(c1ccccc1)CC2	> 20 µM
COc1cccc(Cn2c(=O)c(-c3cccs3)nc3cncnc32)c1	> 20 µM
COc1cccc(Cn2c(=O)c(-c3cn(C)c4ccccc34)nc3cnc(N4CCNCC4)nc32)c1	> 20 µM
COc1ccc(CNc2ncncc2-c2ccccc2C)c(OC)c1	> 20 µM
COc1ccccc1CNc1ccnc(-c2ccccc2C(F)(F)F)n1	> 20 µM
CCNc1ncc2nc(-c3ccc(Cl)cc3)c(=O)n(C)c2n1	> 20 µM
COc1ccccc1-c1nc(NCc2cccs2)c2ccccc2n1	> 20 µM
CN(C)c1ccnc(-c2cccc(NS(C)(=O)=O)c2)n1	> 20 µM
c1ccc(CNc2nc(-c3cccnc3)nc3ccccc23)cc1	> 20 µM
COc1cccc(Cn2c(=O)cnc3cnc(OC)nc32)c1	> 20 µM
CS(=O)(=O)N1CCC2(CCN(C(=O)Nc3cccc(C#N)c3)CC2)CC1	> 20 µM
CC(=O)NCCNc1nc(-c2ccc(N(C)C)cc2)nc2ccccc12	> 20 µM
CCNc1ncc2nc(-c3cn(C)c4ccccc34)c(=O)n(-c3ccc(OC)cc3)c2n1	3.86 µM (active)
Cc1ccccc1-c1nc(N(C)Cc2ccco2)c2ccccc2n1	> 20 µM
CCNc1ncc2nc(C)c(=O)n(C3CC3)c2n1	> 20 µM
COc1ccc(-n2c(=O)c(-c3cc(F)cc(F)c3)nc3cnc(N4CCNCC4)nc32)cc1	> 20 µM
N#Cc1cccc(-c2ccc3ncnc(NCc4ccccc4)c3c2)c1	> 20 µM
COc1ccc(C(=O)N2CCC[C@@]3(CCN(C(=O)Nc4ccccc4)C3)C2)cc1	> 20 µM
